# Experimental data published in PubChem BioAssay AID720518 (National Center for Advancing Translational Sciences (NCATS), 2013).
# Records with an inconclusive call do not appear. Values without a mark were called inactive. The call rests on the fitted dose curve.
# Assay: qHTS for Inhibitors of Cell Surface uPA Generation: Wild-type Protective Antigen (WT-PrAg) Counterscreen for Cherry-picked Compounds; further: 0% is about no effect
# Conditions: cells, WT protective antigen toxicity counterscreen; series mostly up to 115 µM; activity (protection): at the top concentration
row,SMILES,activity (protection) [%]
1,C[C@@H](CSc1ccccc1)CN1CC[C@H](O)CCC1=O,0.0232
2,O=C(NC1CCCC1)c1nc2c(nnn2Cc2ccccc2Cl)c(=O)[nH]1,-1.28
3,CCN1CCCCC(=N/O)/C(=N/O)CCCC1,3.08
4,CC(=O)c1ccc(N=C2SCCCN2C(=O)C2CCCCC2)cc1,-1.93
5,COc1ccc(S(=O)(=O)N2CCOCC2)cc1NC(=O)CN1C(=O)NC2(CCCC2)C1=O,-0.48
6,CCOc1ccc(C(=O)NCCO)cc1,-0.622
7,Cc1ccc2cc(C=O)c(Cl)nc2c1,-0.682
8,Cc1ccc(/C=N/NC(=O)c2ccc3nc[nH]c3c2)s1,-2
9,CCC(NC(=O)Cc1c(C)c2c(cc(C)c3c(C)c(C)oc32)oc1=O)C(=O)O (stereo not given),-2.27
10,COc1cc2c(cc1OC)CN(C(=O)c1ccc(-c3ccccc3)cc1)CC2,-2.51
11,CN(/N=C/c1cc(Cl)cc(Cl)c1O)C(=S)NC(C)(C)C,-2.11
12,COC(=O)c1ccc(CN2CCCC(CNC(=O)Cc3ccc(OC)cc3)C2)cc1 (stereo not given),0.448
13,Cc1ccc(NC(=O)C(C)S)cc1 (stereo not given),-2.35
14,CC(=O)Oc1ccc(OC(C)=O)c(SCCCCCCl)c1,-2.59
15,O=C(NNC(=O)c1cccnc1)c1ccncc1,-0.865
16,S=C(Nc1ccccc1Oc1ccccc1)NC1CCCC1,-2.13
17,COC(=O)CNC(=O)COC(=O)/C=C/c1ccccc1[N+](=O)[O-],-1.21
18,CC(C)C(NC(=O)Cc1ccccc1)C(=O)N1CCN(c2cccc(Cl)c2)CC1 (stereo not given),-2.55
19,c1ccc(C2[C@H]3CN(Cc4cccnc4)[C@H](c4ccccc4)C34CC2(c2ccccc2)C4)cc1 (stereo not given in full),2.02
20,CCN(CC)C(=O)Cn1cc(/C=C(\C#N)C(=O)NC2CC2)c2ccccc21,2.13

row,SMILES,activity (protection) [%]
1,CCCCCOC(=O)Nc1nnc(CCCCC)s1,2.85
2,O=C(CCS(=O)(=O)c1ccc2c(c1)NC(=O)CS2)NCc1cccs1,1.32
3,CCOC(=O)N1CCc2c(sc3nc4n(c(=O)c23)N=C(C)CS4)C1,-1.1
4,CS(=O)(=O)c1ccc(Cl)c(NC(=O)COC(=O)CNC(=O)c2cccs2)c1,-0.596
5,O=C(CN1CCN(Cc2ccc(Cl)cc2)C1=O)NCc1cccs1,-0.806
6,Cc1cccn2c(CNCC(C)Oc3cccnc3)c(C(=O)N3CCOCC3)nc12 (stereo not given),-1.09
7,COc1ccc(CN2CCN(Cc3ccc(C(F)(F)F)cc3)CC2)cc1,-1.82
8,COc1ccccc1CN1CC(C(=O)NCc2cccc(C)n2)CCC1=O (stereo not given),-1.44
9,COc1ccccc1NC(=O)Cn1nnc(-c2ccccc2NC(=O)c2cc3ccccc3oc2=O)n1,-0.855
10,Cc1cc(C(=O)NP(=O)(N2CCOCC2)N2CCOCC2)c(C)n1C1CC1,2.08
11,O=C(OCC(=O)N1CCOCC1)c1c(Cl)ccc(Cl)c1Cl,-0.419
12,CCC(C)Nc1cc(C)nc2ncnn12 (stereo not given),-0.604
13,COc1ccc(N(CN2C(=O)c3ccccc3C2=O)C(=O)C(C)C)cc1,-0.0709
14,COCCN(C(=O)CSc1nnc(-c2ccncc2)n1C)c1c(N)n(CC(C)C)c(=O)[nH]c1=O,-0.576
15,CCc1nccn1CCC(=O)N1CCc2c([nH]c3ccccc23)C1CC(C)C (stereo not given),-0.387
16,CCOC(=O)N1CCN(c2c(NCCCN3CCCCCC3)c(=O)c2=O)CC1,-1.61
17,Cc1cc(C)cc(NC(=O)Cc2ccc(NC3=NC4CS(=O)(=O)CC4S3)cc2)c1 (stereo not given),0.0867
18,CCOC(=O)C1=C(C)N(Cc2ccccc2)C(=O)NC1c1ccc(OC)cc1 (stereo not given),-0.684
19,O=C(N/N=C/c1cccnc1)c1ccccc1[N+](=O)[O-],-1.19
20,CCOC(=O)CC(=O)CSc1nc2c(C)c(C)ccc2cc1C,1.07
